The results in this text go back to PubChem BioAssay (NCI).

Compounds without any hit were thinned out: in the full panel of roughly 83,000, 20% have a hit.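 Single-dose data. Exposure time 48 hours. Values below 10 considered active.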 Activity calls are given as the source filed them.

The assay deals with SF-539 CNS. Description: NCI-60 one-dose screen, 48 h (100 = growth as untreated, 0 = no growth, -100 = all killed). Conditions: 10 µM unless noted.
For the molecule `Fc1ccc(COc2ccc(Nc3ncnc4sc5c(c34)CCCC5)cc2)cc1`, the growth was 103% (inactive).

Turning to `COc1cc(C2Cc3ncccc3-c3[nH]c(=O)c4cccnc4c32)cc(OC)c1OC` (stereo not given), the growth is -18.8% (active).

For `O=C(c1ccc(Cl)cc1Cl)N1c2ccccc2Sc2ccccc21`, the growth was 41.8% (inactive).

`O=C(N/N=C/c1ccc([N+](=O)[O-])cc1)c1ccc2nc(-c3ccc(Cl)cc3)[nH]c2c1`: the growth is 41.7% (inactive).

On to `O=C(NCc1ccccc1O)c1cccc2ccccc12`, for which the growth is 63.5% (inactive).

Take `CC1=C(C(=O)n2c3ccccc3c3ccccc32)C(c2cccc([N+](=O)[O-])c2)C(C(=O)n2c3ccccc3c3ccccc32)=C(C)N1`: the growth was 98.6% (inactive).

On to `COc1ccc(/C=C/C(=O)c2ccc(NC(=O)CSc3nnc(-c4cc(-c5ccccc5)nc5ccccc45)n3-c3ccccc3)cc2)cc1`, for which the growth was 97.8% (inactive).

For the molecule `Cn1cc(-c2nc(-c3c[nH]c4ccncc34)cs2)c2cc(Br)ccc21`, the growth was -98% (active).

Take `C#Cc1cccc(Oc2ccc(NC(=O)CCl)cc2)c1`: the growth is 47% [8.25 µM] (inactive).

For the molecule `CC1(C)CC[C@]2(C(=O)N3CCOCC3)CC[C@]3(C)C(=CC[C@@H]4[C@@]5(C)C/C(=C/c6ccncc6)C(=O)C(C)(C)[C@@H]5CC[C@]43C)[C@@H]2C1`, the growth was -7.46% (active).

On to `CC(C)c1ccc(NC(=O)Nc2ccc(NC(=O)c3ccccc3N)cc2)cc1`, for which the growth was 30.1% (inactive).

On to `Cc1cc(C(=O)Nc2cc(Nc3ncccc3-c3ncnc4nc[nH]c34)ccc2F)cc(C(F)(F)F)c1`, for which the growth is 21.4% (inactive).

In the case of `COc1cc2c3c(n(CCCCNCCCn4c5c(c6cc(OC)c(OC)cc6c4=O)C(=O)c4cc6c(cc4-5)OCO6)c(=O)c2cc1OC)-c1cc2c(cc1C3=O)OCO2`, the growth was 92.8% (inactive).

With `CNC(=O)c1c(NC(=O)c2ccc(C(C)(C)C)cc2)sc2c(CN(C)C)c(O)ccc12`, the growth was -71.1% (active).

In the case of `CCCCn1sc(=O)n(Cc2ccc(CNC(=O)OCc3ccc4c(Cl)cc(Cl)c(O)c4n3)cc2)c1=O`, the growth is 78% (inactive).

`O=C1Nc2ccc(F)cc2/C1=N/c1nnc(Sc2ccccc2)s1`: the growth was 88.5% (inactive).

With `N#Cc1c(N2CCOCC2)nc(=S)[nH]c1-c1ccccc1`, the growth was 91.3% (inactive).

With `O=C(CSc1nnc2sc(Nc3cccc(Cl)c3)nn12)c1ccc(F)cc1`, the growth was 102% (inactive).

Regarding `C=C(CO)[C@@H]1CC[C@]2(COC3CCCCO3)CC[C@]3(C)[C@H](CC[C@@H]4[C@@]5(C)C=C(C=O)C(=O)C(C)(C)[C@@H]5CC[C@]43C)[C@@H]12` (stereo not given in full), the growth is -90.1% (active).

As to `COc1ccc(-c2cc(C(=O)N3N=C(c4ccc(N)cc4)CC3c3ccccc3)c3ccccc3n2)cc1` (stereo not given), the growth is 13.4% (inactive).

On to `COc1ccc(-c2cc(-c3cc(OC)c(OC)c(OC)c3)c(C#N)c(=O)n2CCCCCC(=O)NO)cc1`, for which the growth is 90.4% (inactive).

Regarding `Cn1ccnc1C(=O)/C=C/c1ccc(C(=O)Nc2ccc(F)cc2)cc1`, the growth was -40.1% (active).

Consider `C=C1C(=O)O[C@H]2[C@H]1CC/C(COC(=O)NCCCCCCCCNC(=O)OC/C1=C/CC[C@@]3(C)O[C@H]3[C@H]3OC(=O)C(=C)[C@@H]3CC1)=C\CC[C@@]1(C)O[C@@H]21`, for which the growth is -88.5% (active).

Turning to `C/C(C=O)=C\c1ccc2c(c1)OCO2`, the growth was 106% (inactive).

Take `COc1cccc(/C=C/C(=O)c2cc3c(N)c(C(=O)Nc4cccc(Cl)c4C)sc3nc2C)c1`: the growth is -36% (active).

As to `COC(=O)/C=C1/SC(=Nc2cccc(Cl)c2)N(CCc2c[nH]c3ccc(O)cc23)C1=O`, the growth is 0.787% (active).

Regarding `CCC/C(=N\NC(N)=O)C(OC)OC`, the growth was 89.2% (inactive).

For `COc1ccc2cc(Cn3cc[n+](Cc4ccc5ccccc5c4)c3)ccc2c1`, the growth was 48.5% (inactive).

Turning to `Cn1c(=O)c2c(c3ccccc31)OC(N)=C(C#N)C21C(=O)c2ccccc2C1=O`, the growth is 91.9% (inactive).

Consider `CN1CCN(c2ccc3c(c2)nc(NNC(=O)c2cnccn2)c2cccn23)CC1`, for which the growth is 15.2% (inactive).

Consider `Cc1cc(C)c(-c2c(O)c(Br)c(-c3c(C)cc(C)c(Br)c3C)c(O)c2Br)c(C)c1Br`, for which the growth was 22.3% (inactive).

For the molecule `CCN(CC)S(=O)(=O)c1ccc(S(=O)(=O)N2CCC[C@@H](C(=O)N3CCN(C(=O)OC(C)(C)C)CC3)C2)cc1`, the growth was 77.7% (inactive).

Consider `O=C1/C=C/[C@@H](O)[C@@H]2C[C@@H](O)C[C@H]2/C=C/CCC[C@H](CCOCc2ccccc2)O1`, for which the growth was 26.2% (inactive).

For `COc1ccc(C2=Nc3c/c(=C\c4c(O)[nH]c5cc(Cl)ccc45)ccc3=N2)cc1`, the growth was 64.8% (inactive).

With `CCCCCCCCCCCCCCCCCCOc1ccccc1CC(=O)NCC[N+]1(C)CCOCC1`, the growth is 54.5% (inactive).

As to `Cc1ccc(-c2cc(C(=O)N3N=C(c4ccc(N)cc4)CC3c3ccc(Cl)cc3)c3ccccc3n2)cc1` (stereo not given), the growth is -2.29% (active).

`O=C(CN1C(=O)/C(=C/c2ccco2)SC1=S)NCCc1c[nH]c2ccc(F)cc12`: the growth was 95.2% (inactive).

Turning to `CCN(CC)CCN(CCN(CC)CC)c1ccccc1`, the growth is 87.6% (inactive).

As to `COc1cc(C(=O)C(=O)c2cc(OC)c(O)c(OC)c2)cc(OC)c1O`, the growth is 97.1% (inactive).

Consider `O=C(/C=C/c1ccc(Br)cc1)c1ccc(-n2cc(CN3CCN(c4cc5c(cc4F)c(=O)c(C(=O)O)cn5C4CC4)CC3)nn2)cc1`, for which the growth was 83% (inactive).
